Assay results taken from PubChem BioAssay AID1159580 (chemical genetic matrix, 2015).
Screen size: about 5,500 compounds; about 2,000 (36%) were called active. About 18% were inconclusive and are not listed. No stated cut-off is given here; in the data, active means normalized growth mostly below about 0.91 (no sharp cut-off); inconclusive means no clear call, values can overlap the other calls; inactive means mostly above about 0.92. The list shows a part of the results.

Assay: chemical genetic growth profiling, strain panel (AID 1159580);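 further: tested at 20 µM; growth read once vehicle control cultures reached saturation at 30 °C; 1 = growth at the plate median or of vehicle wells; lower values mean less growth of the strain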
Details: S. cerevisiae deletion strains, growth OD
[1] = locus YJL095W, strain BCK1, active compounds read low
[2] = locus YMR307W, strain GAS1, active compounds read low
[3] = locus YNL128W, strain TEP1, active compounds read low

Measured: normalized growth

CC(=O)O[C@H]1C(=O)[C@@]2(C)C([C@H](OC(=O)c3ccccc3)[C@]3(O)C[C@H](O)C(C)=C1C3(C)C)[C@]1(OC(C)=O)CO[C@@H]1C[C@@H]2O (stereo partly drawn)
inactive: locus YAL021C, strain ccr4, active compounds read low 0.974 | locus YAL026C, strain drs2, active compounds read low 0.983 | locus YAL030W, strain snc1, active compounds read low 1 | locus YBL061C, strain skt5, active compounds read low 1.02 | locus YBR009C, strain hhf1, active compounds read low 0.986 | locus YBR023C, strain chs3, active compounds read low 0.998 | locus YBR171W, strain sec66, active compounds read low 1 | locus YBR231C, strain swc5, active compounds read low 1 | locus YBR279W, strain paf1, active compounds read low 0.999 | locus YCL011C, strain gbp2, active compounds read low 1 | locus YCL016C, strain dcc1, active compounds read low 1.01 | locus YCL069W, strain vba3, active compounds read low 0.98 | locus YCR088W, strain abp1, active compounds read low 0.986 | locus YDL005C, strain med2, active compounds read low 1 | locus YDL040C, strain nat1, active compounds read low 0.999 | locus YDR001C, strain nth1, active compounds read low 0.99 | locus YDR069C, strain doa4, active compounds read low 1.02 | locus YDR137W, strain rgp1, active compounds read low 1.05 | locus YDR159W, strain sac3, active compounds read low 1.01 | locus YDR195W, strain ref2 0.946 | locus YDR297W, strain sur2, active compounds read low 0.977 | locus YDR334W, strain swr1, active compounds read low 0.969 | locus YDR335W, strain msn5, active compounds read low 0.993 | locus YDR392W, strain spt3, active compounds read low 0.985 | locus YEL003W, strain gim4, active compounds read low 0.991 | locus YEL037C, strain rad23, active compounds read low 0.983 | locus YEL061C, strain CIN8 (second series), active compounds read low 0.981 | locus YER015W, strain faa2, active compounds read low 1 | locus YER016W, strain bim1, active compounds read low 1.01 | locus YER111C, strain swi4, active compounds read low 1 | locus YER155C, strain BEM2 (second series), active compounds read low 1.01 | locus YFR010W, strain ubp6, active compounds read low 0.985 | locus YGL167C, strain pmr1, active compounds read low 1 | locus YGL173C, strain kem1, active compounds read low 0.998 | locus YGL227W, strain vid30, active compounds read low 0.992 | locus YGL240W, strain doc1, active compounds read low 1 | locus YGL253W, strain hxk2, active compounds read low 0.99 | locus YHR013C, strain ard1, active compounds read low 1 | locus YHR027C, strain rpn1, active compounds read low 1 | locus YHR030C, strain SLT2, active compounds read low 0.988 | locus YHR079C, strain IRE1, active compounds read low 0.995 | locus YHR142W, strain chs7, active compounds read low 0.984 | locus YJL092W, strain hpr5, active compounds read low 0.998 | locus YJL095W, strain BCK1 (second series), active compounds read low 0.995 | [1] 0.995 | locus YJL115W, strain asf1, active compounds read low 0.973 | locus YJL129C, strain trk1, active compounds read low 0.982 | locus YJL154C, strain vps35, active compounds read low 0.98 | locus YJL164C, strain tpk1, active compounds read low 1 | locus YJL166W, strain qcr8, active compounds read low 1 | locus YJR066W, strain TOR1, active compounds read low 0.94 | locus YKL160W, strain elf1, active compounds read low 1.01 | locus YKR026C, strain gcn3, active compounds read low 0.985 | locus YKR091W, strain srl3, active compounds read low 1.01 | locus YLL001W, strain dnm1, active compounds read low 1 | locus YLL026W, active compounds read low 0.999 | locus YLL041C, strain sdh2, active compounds read low 0.985 | locus YLR027C, strain aat2, active compounds read low 0.988 | locus YLR113W, strain HOG1, active compounds read low 1.01 | locus YLR221C, strain rsa3, active compounds read low 0.994 | locus YLR258W, strain gsy2, active compounds read low 0.999 | locus YLR262C, strain YPT6 (second series), active compounds read low 1 | locus YLR320W, strain mms22, active compounds read low 1.01 | locus YLR342W, strain FKS1, active compounds read low 1.01 | locus YLR357W, strain rsc2, active compounds read low 0.968 | locus YLR370C, strain arc18, active compounds read low 0.984 | locus YLR384C, strain iki3, active compounds read low 0.981 | locus YML120C, strain ndi1, active compounds read low 1.01 | locus YMR058W, strain fet3, active compounds read low 0.99 | locus YMR125W, strain sto1, active compounds read low 0.993 | locus YMR129W, active compounds read low 0.988 | locus YMR205C, strain PFK2, active compounds read low 0.989 | locus YMR231W, strain pep5, active compounds read low 1 | locus YNL071W, strain lat1, active compounds read low 0.979 | locus YNL183C, strain NPR1, active compounds read low 0.953 | locus YNL209W, strain ssb2, active compounds read low 0.987 | locus YNL248C, strain rpa49, active compounds read low 0.974 | locus YNL322C, strain KRE1 (second series), active compounds read low 1.01 | locus YNR049C, strain mso1, active compounds read low 1.01 | locus YOR001W, strain rrp6, active compounds read low 0.982 | locus YOR070C, strain gyp1, active compounds read low 0.987 | locus YOR080W, strain dia2, active compounds read low 0.993 | locus YOR083W, strain WHI5, active compounds read low 1.01 | locus YOR106W, strain vam3, active compounds read low 1.01 | locus YOR231W, strain MKK1, active compounds read low 0.973 | locus YOR265W, strain rbl2, active compounds read low 0.969 | locus YOR270C, strain vph1, active compounds read low 0.888 | locus YOR290C, strain snf2, active compounds read low 1.02 | locus YPL051W, strain arl3, active compounds read low 1.01 | locus YPL078C, strain atp4, active compounds read low 0.996 | locus YPL106C, strain sse1, active compounds read low 0.987 | locus YPL240C, strain hsp82, active compounds read low 0.995 | locus YPL256C, strain CLN2, active compounds read low 0.966

CC(=O)OC1C(=O)C2(C)C(O)CC3OCC3(OC(C)=O)C2C(OC(=O)c2ccccc2)C2(O)CC(OC(=O)C(O)C(NC(=O)c3ccccc3)c3ccccc3)C(C)=C1C2(C)C (stereo not drawn)
inactive: locus YCL061C, strain MRC1 (second series), active compounds read low 0.996 | locus YDR363W, strain ESC2, active compounds read low 0.984 | locus YER002W, strain NOP16, active compounds read low 1 | [2] 0.975 | [3] 1 | locus YNL197C, strain WHI3, active compounds read low 0.981 | locus YNL224C, strain SQS1, active compounds read low 1.03 | locus YPL241C, strain CIN2, active compounds read low 0.995

C=C(C)/C=C1/C=CC(=O)C(C)=C1
active: locus YBR021W, strain FUR4, active compounds read low 0.466 | locus YCL029C, strain bik1, active compounds read low 0.611 | locus YDL035C, strain GPR1, active compounds read low 0.185 | locus YDL074C, strain BRE1, active compounds read low 0.26 | locus YDL101C, strain DUN1, active compounds read low 0.803 | locus YDL185W, strain tfp1, active compounds read low 0.06 | locus YDL192W, strain arf1, active compounds read low 0.0749 | locus YDR101C, strain arx1, active compounds read low 0.613 | locus YDR162C, strain NBP2, active compounds read low 0.208 | locus YDR318W, strain mcm21, active compounds read low 0.0733 | locus YDR388W, active compounds read low 0.544 | locus YDR502C, strain sam2, active compounds read low 0.0764 | locus YEL061C, strain CIN8, active compounds read low 0.288 | locus YER110C, active compounds read low 0.472 | locus YER155C, strain BEM2, active compounds read low 0.27 | locus YER167W, strain BCK2, active compounds read low 0.151 | locus YGL078C, strain dbp3, active compounds read low 0.0621 | locus YGL086W, strain mad1, active compounds read low 0.0823 | locus YGL248W, strain PDE1, active compounds read low 0.152 | locus YGR078C, strain PAC10, active compounds read low 0.097 | locus YGR135W, strain pre9, active compounds read low 0.129 | locus YGR252W, strain gcn5, active compounds read low 0.264 | locus YHR079C, strain IRE1 (second series), active compounds read low 0.687 | locus YHR094C, strain hxt1, active compounds read low 0.088 | locus YHR129C, strain ARP1, active compounds read low 0.107 | locus YHR200W, strain rpn10, active compounds read low 0.27 | locus YIL066C, strain RNR3, active compounds read low 0.458 | locus YIL073C, strain SPO22, active compounds read low 0.179 | locus YIL125W, strain kgd1, active compounds read low 0.0607 | locus YIR030C, strain dcg1, active compounds read low 0.42 | [1] 0.375 | locus YJL134W, strain LCB3, active compounds read low 0.183 | locus YJL168C, strain set2, active compounds read low 0.203 | locus YJL187C, strain SWE1 (second series), active compounds read low 0.636 | locus YKL068W, active compounds read low 0.0579 | locus YKL085W, strain MDH1 (second series), active compounds read low 0.0777 | locus YKL085W, strain MDH1, active compounds read low 0.0777 | locus YKL190W, strain CNB1, active compounds read low 0.198 | locus YKR001C, strain vps1, active compounds read low 0.0676 | locus YLR039C, strain RIC1, active compounds read low 0.166 | locus YLR058C, strain SHM2, active compounds read low 0.755 | locus YLR102C, strain apc9, active compounds read low 0.0756 | locus YLR262C, strain YPT6, active compounds read low 0.152 | locus YLR268W, strain sec22, active compounds read low 0.076 | locus YLR330W, strain CHS5, active compounds read low 0.0909 | locus YLR371W, strain rom2, active compounds read low 0.0908 | locus YLR418C, strain cdc73, active compounds read low 0.116 | locus YML016C, strain PPZ1, active compounds read low 0.228 | locus YML032C, strain rad52, active compounds read low 0.7 | locus YML124C, strain tub3, active compounds read low 0.174 | locus YMR078C, strain ctf18, active compounds read low 0.0861 | locus YMR223W, strain ubp8, active compounds read low 0.108 | [2] 0.147 | locus YNL067W, strain RPL9B, active compounds read low 0.0907 | [3] 0.229 | locus YNL233W, strain BNI4, active compounds read low 0.188 | locus YNL250W, strain rad50, active compounds read low 0.0988 | locus YNL271C, strain bni1, active compounds read low 0.0645 | locus YNL298W, strain CLA4, active compounds read low 0.06 | locus YNL307C, strain MCK1, active compounds read low 0.0748 | locus YNR052C, strain pop2, active compounds read low 0.748 | locus YOL006C, strain TOP1, active compounds read low 0.202 | locus YOL147C, strain pex11, active compounds read low 0.464 | locus YOR061W, strain CKA2, active compounds read low 0.449 | locus YOR069W, strain VPS5, active compounds read low 0.0688 | locus YOR136W, strain idh2, active compounds read low 0.106 | locus YOR144C, strain elg1, active compounds read low 0.646 | locus YOR184W, strain ser1, active compounds read low 0.0806 | locus YOR316C, strain cot1, active compounds read low 0.0831 | locus YPL055C, strain LGE1, active compounds read low 0.103 | locus YPR119W, strain clb2, active compounds read low 0.0703 | locus YPR141C, strain kar3, active compounds read low 0.0832 | locus YPR163C, strain tif3, active compounds read low 0.0853 | locus YPR167C, strain met16, active compounds read low 0.0692 | strain wtn01, active compounds read low 0.0763
inactive: locus YBR229C, strain ROT2, active compounds read low 0.99 | locus YOL012C, strain htz1 0.247
